# Test results as given in PubChem BioAssay (NCI).
# Compounds without any hit were thinned out: in the full panel of roughly 79,000, 15% have a hit. Values without a mark were called inactive. The source made the active and inactive calls. Rule as the data show it: active = growth inhibition above about 70%; inactive = the rest.
# How the values were obtained:
# [1] = NCI Yeast Anticancer Drug Screen. Data for the rad52 strain (AID 147);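 also: 0% = growth of vehicle-treated control cultures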; details: S. cerevisiae rad52 mutant growth inhibition, active compounds read high
# Procedure, shortened: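 Read-out: growth inhibition versus vehicle-treated controls. Cells were a DNA repair-deficient yeast strain treated with compounds.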
# [2] = NCI Yeast Anticancer Drug Screen. Data for the wt1 strain (AID 149);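 also: 0% = growth of vehicle-treated wt1 cultures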; details: S. cerevisiae wt1 strain (SPY 50644) growth inhibition, active compounds read high
# Procedure, shortened: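 Yeast wt1 strain exposed to compounds; growth inhibition measured relative to vehicle-treated controls.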
# [3] = NCI Yeast Anticancer Drug Screen. Data for the rad50EPP+ strain (AID 151);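 also: 0% = growth of vehicle-treated control cultures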; details: S. cerevisiae rad50 mutant strain, active compounds read high
# Procedure, shortened: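 Growth inhibition read against vehicle controls in rad50EPP+ yeast, a strain altered in DNA damage repair, after compound exposure.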
# [4] = NCI Yeast Anticancer Drug Screen. Data for the mgt1 strain (AID 153); details: S. cerevisiae mgt1 mutant growth inhibition, active compounds read high
# Procedure, shortened: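 mgt1 yeast grown with test compound; read-out is growth inhibition versus vehicle-treated cultures.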
# [5] = NCI Yeast Anticancer Drug Screen. Data for the rad50 strain (AID 155);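 also: 0% = growth of vehicle-only cultures of the same strain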; details: S. cerevisiae rad50 strain growth inhibition, active compounds read high
# Procedure, shortened: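 Yeast carrying a defined DNA repair defect were exposed to test compounds, and growth was compared with vehicle-treated controls to give percent inhibition.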
# [6] = NCI Yeast Anticancer Drug Screen. Data for the mec2-1 strain (AID 157); details: S. cerevisiae mec2-1 strain, active compounds read high
# Procedure, shortened: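 Yeast mec2-1 mutant treated with compound. Readout: growth inhibition vs vehicle controls.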
# [7] = NCI Yeast Anticancer Drug Screen. Data for the rad14 strain (AID 159);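 also: 0% = growth of vehicle-treated control cultures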; details: S. cerevisiae rad14 strain growth inhibition, active compounds read high
# Procedure, shortened: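 Yeast cells carrying a defined DNA-repair defect were exposed to compounds, and growth inhibition was calculated relative to vehicle-treated control cultures.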
# [8] = NCI Yeast Anticancer Drug Screen. Data for the sgs1 mgt1 strain (AID 161);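 also: 0% = growth of cultures given vehicle only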; details: S. cerevisiae sgs1 mgt1 strain, active compounds read high
# Procedure, shortened: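 Mutant yeast exposed to compound; growth scored against vehicle-only wells.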
# [9] = NCI Yeast Anticancer Drug Screen. Data for the CLN2oe strain (AID 163);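 also: 0% = growth of vehicle-only control cultures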; details: S. cerevisiae CLN2oe strain, active compounds read high
# Procedure, shortened: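 Read-out: yeast growth inhibition, expressed relative to vehicle-only controls. The strain bears an engineered cell-cycle alteration.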
# [10] = NCI Yeast Anticancer Drug Screen. Data for the cln2 rad14 strain (AID 165);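 also: 0% = growth equal to vehicle treated cultures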; details: S. cerevisiae cln2 rad14 strain, active compounds read high
# Procedure, shortened: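 cln2 rad14 yeast strain; compound exposure; growth inhibition read vs vehicle controls.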
# [11] = NCI Yeast Anticancer Drug Screen. Data for the bub3 strain (AID 167); details: S. cerevisiae bub3 mutant strain, active compounds read high
# Procedure, shortened: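 Compounds were applied to a genetically altered yeast strain carrying a cell-cycle control defect. Growth inhibition was scored against vehicle-treated controls.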
# [12] = NCI Yeast Anticancer Drug Screen. Data for the wt2 strain (AID 169);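 also: 0% = growth of vehicle-treated yeast cultures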; details: S. cerevisiae wt2 strain growth inhibition, active compounds read high
# Procedure, shortened: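 Read-out: growth inhibition versus vehicle-treated control cultures after compound exposure of the yeast strain.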
# [13] = NCI Yeast Anticancer Drug Screen. Data for the mlh1 strain (AID 171);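 also: 0% = growth of vehicle-treated control cultures of the same strain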; details: S. cerevisiae mlh1 strain growth inhibition, active compounds read high
# Procedure, shortened: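 Read-out: growth inhibition versus vehicle controls. Strain: engineered yeast with a defined DNA repair or cell cycle defect, compound-treated.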
# [14] = NCI Yeast Anticancer Drug Screen. Data for the sgs1 strain (AID 173);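 also: 0% = growth of vehicle-only control cultures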; details: S. cerevisiae sgs1 mutant, active compounds read high
# Procedure, shortened: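 Read-out: yeast growth inhibition relative to vehicle controls, following compound exposure of a strain with a defined DNA repair/cell cycle alteration.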
# [15] = NCI Yeast Anticancer Drug Screen. Data for the mlh1 rad18 strain (AID 175); details: S. cerevisiae mlh1 rad18 strain growth inhibition, active compounds read high
# Procedure, shortened: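 Yeast w/ defined DNA-repair lesions; compound exposure; growth vs vehicle controls → % inhibition.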
# [16] = NCI Yeast Anticancer Drug Screen. Data for the rad18 strain (AID 177); details: S. cerevisiae rad18 mutant growth inhibition, active compounds read high
# Procedure, shortened: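 Readout: growth inhibition vs vehicle controls. Cells: genetically altered yeast strain, DNA repair defect.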
# [17] = at 5.0 µM (retest, dose inferred, filed as 0.5)
# [18] = at 50.0 µM (retest, dose inferred, filed as 5.0)
structure (smiles),measurement,setting,value
COc1ccc(OC)c2cc3ccccc3cc12,growth inhibition,[1]; at 1.2 µM,11%
same,growth inhibition,[1]; at 3.7 µM,-9%
same,growth inhibition,[1]; at 11.0 µM,6%
same,growth inhibition,[1]; at 33.0 µM,10%
same,growth inhibition,[1]; at 100.0 µM,17%
same,growth inhibition,[2]; at 1.2 µM,-19%
same,growth inhibition,[2]; at 3.7 µM,-19%
same,growth inhibition,[2]; at 11.0 µM,-12%
same,growth inhibition,[2]; at 33.0 µM,-8%
same,growth inhibition,[2]; at 100.0 µM,-4%
same,growth inhibition,[3]; at 1.2 µM,-13%
same,growth inhibition,[3]; at 3.7 µM,7%
same,growth inhibition,[3]; at 11.0 µM,46%
same,growth inhibition,[3]; at 33.0 µM,52%
same,growth inhibition,[3]; at 100.0 µM,60%
same,growth inhibition,[4]; at 1.2 µM,25%
same,growth inhibition,[4]; at 3.7 µM,14%
same,growth inhibition,[4]; at 11.0 µM,15%
same,growth inhibition,[4]; at 33.0 µM,18%
same,growth inhibition,[4]; at 100.0 µM,24%
same,growth inhibition,[5]; at 1.2 µM,-1%
same,growth inhibition,[5]; at 3.7 µM,-1%
same,growth inhibition,[5]; [17],52%
same,growth inhibition,[5]; at 11.0 µM,10%
same,growth inhibition,[5]; at 33.0 µM,17%
same,growth inhibition,[5]; [18],81% (active)
same,growth inhibition,[5]; at 50.0 µM,74.3% (active)
same,growth inhibition,[5]; at 100.0 µM,4%
same,growth inhibition,[6]; at 1.2 µM,-5%
same,growth inhibition,[6]; at 3.7 µM,-11%
same,growth inhibition,[6]; [17],63%
same,growth inhibition,[6]; at 11.0 µM,-6%
same,growth inhibition,[6]; at 33.0 µM,21%
same,growth inhibition,[6]; [18],87% (active)
same,growth inhibition,[6]; at 50.0 µM,85.2% (active)
same,growth inhibition,[6]; at 100.0 µM,8%
same,growth inhibition,[7]; at 1.2 µM,-4%
same,growth inhibition,[7]; at 3.7 µM,-6%
same,growth inhibition,[7]; at 11.0 µM,-3%
same,growth inhibition,[7]; at 33.0 µM,4%
same,growth inhibition,[7]; at 100.0 µM,18%
same,growth inhibition,[8]; [17],-24%
same,growth inhibition,[8]; [18],27%
same,growth inhibition,[8]; at 50.0 µM,73.1% (active)
same,growth inhibition,[9]; at 1.2 µM,12%
same,growth inhibition,[9]; at 3.7 µM,14%
same,growth inhibition,[9]; at 11.0 µM,16%
same,growth inhibition,[9]; at 33.0 µM,19%
same,growth inhibition,[9]; at 100.0 µM,3%
same,growth inhibition,[10]; [17],46%
same,growth inhibition,[10]; [18],51%
same,growth inhibition,[10]; at 50.0 µM,39.6%
same,growth inhibition,[11]; at 1.2 µM,22%
same,growth inhibition,[11]; at 3.7 µM,8%
same,growth inhibition,[11]; [17],36%
same,growth inhibition,[11]; at 11.0 µM,22%
same,growth inhibition,[11]; at 33.0 µM,33%
same,growth inhibition,[11]; [18],64%
same,growth inhibition,[11]; at 50.0 µM,89.7% (active)
same,growth inhibition,[11]; at 100.0 µM,32%
same,growth inhibition,[12]; at 1.2 µM,-23%
same,growth inhibition,[12]; at 3.7 µM,-28%
same,growth inhibition,[12]; at 11.0 µM,-16%
same,growth inhibition,[12]; at 33.0 µM,-8%
same,growth inhibition,[12]; at 100.0 µM,9%
same,growth inhibition,[13]; at 1.2 µM,14%
same,growth inhibition,[13]; at 3.7 µM,9%
same,growth inhibition,[13]; at 11.0 µM,8%
same,growth inhibition,[13]; at 33.0 µM,20%
same,growth inhibition,[13]; at 100.0 µM,19%
same,growth inhibition,[14]; at 1.2 µM,-12%
same,growth inhibition,[14]; at 3.7 µM,-12%
same,growth inhibition,[14]; at 11.0 µM,-5%
same,growth inhibition,[14]; at 33.0 µM,-1%
same,growth inhibition,[14]; at 100.0 µM,7%
same,growth inhibition,[15]; [17],48%
same,growth inhibition,[15]; [18],81% (active)
same,growth inhibition,[15]; at 50.0 µM,70.2% (active)
same,growth inhibition,[16]; at 1.2 µM,5%
same,growth inhibition,[16]; at 3.7 µM,4%
same,growth inhibition,[16]; at 11.0 µM,21%
same,growth inhibition,[16]; at 33.0 µM,24%
same,growth inhibition,[16]; at 100.0 µM,50%
CC/C(=C(\c1ccccc1)c1ccc(OCCN(C)C)cc1)c1ccccc1,growth inhibition,[1]; at 1.2 µM,15%
same,growth inhibition,[1]; at 3.7 µM,11%
same,growth inhibition,[1]; at 11.0 µM,38%
same,growth inhibition,[1]; at 33.0 µM,98% (active)
same,growth inhibition,[1]; at 100.0 µM,98% (active)
same,growth inhibition,[2]; at 1.2 µM,8%
same,growth inhibition,[2]; at 3.7 µM,-8%
same,growth inhibition,[2]; at 11.0 µM,22%
same,growth inhibition,[2]; at 33.0 µM,98% (active)
same,growth inhibition,[2]; at 100.0 µM,50%
same,growth inhibition,[3]; at 1.2 µM,12%
same,growth inhibition,[3]; at 3.7 µM,2%
same,growth inhibition,[3]; at 11.0 µM,1%
same,growth inhibition,[3]; at 33.0 µM,97% (active)
same,growth inhibition,[3]; at 100.0 µM,97% (active)
same,growth inhibition,[4]; at 1.2 µM,7%
same,growth inhibition,[4]; at 3.7 µM,8%
same,growth inhibition,[4]; at 11.0 µM,94% (active)
same,growth inhibition,[4]; at 33.0 µM,98% (active)
same,growth inhibition,[4]; at 100.0 µM,97% (active)
same,growth inhibition,[5]; at 1.2 µM,9%
same,growth inhibition,[5]; at 3.7 µM,21%
same,growth inhibition,[5]; [17],44%
same,growth inhibition,[5]; at 11.0 µM,64%
same,growth inhibition,[5]; at 33.0 µM,98% (active)
same,growth inhibition,[5]; [18],99% (active)
same,growth inhibition,[5]; at 50.0 µM,90% (active)
same,growth inhibition,[5]; at 100.0 µM,97% (active)
same,growth inhibition,[6]; at 1.2 µM,-9%
same,growth inhibition,[6]; at 3.7 µM,-11%
same,growth inhibition,[6]; [17],46%
same,growth inhibition,[6]; at 11.0 µM,46%
same,growth inhibition,[6]; at 33.0 µM,98% (active)
same,growth inhibition,[6]; [18],99% (active)
same,growth inhibition,[6]; at 50.0 µM,93.4% (active)
same,growth inhibition,[6]; at 100.0 µM,97% (active)
same,growth inhibition,[7]; at 1.2 µM,-26%
same,growth inhibition,[7]; at 3.7 µM,-9%
same,growth inhibition,[7]; at 11.0 µM,89% (active)
same,growth inhibition,[7]; at 33.0 µM,97% (active)
same,growth inhibition,[7]; at 100.0 µM,96% (active)
same,growth inhibition,[8]; [17],-12%
same,growth inhibition,[8]; [18],98% (active)
same,growth inhibition,[8]; at 50.0 µM,92.8% (active)
same,growth inhibition,[9]; at 1.2 µM,4%
same,growth inhibition,[9]; at 3.7 µM,14%
same,growth inhibition,[9]; at 11.0 µM,82% (active)
same,growth inhibition,[9]; at 33.0 µM,98% (active)
same,growth inhibition,[9]; at 100.0 µM,97% (active)
same,growth inhibition,[10]; [17],30%
same,growth inhibition,[10]; [18],99% (active)
same,growth inhibition,[10]; at 50.0 µM,92% (active)
same,growth inhibition,[11]; at 1.2 µM,5%
same,growth inhibition,[11]; at 3.7 µM,10%
same,growth inhibition,[11]; [17],24%
same,growth inhibition,[11]; at 11.0 µM,38%
same,growth inhibition,[11]; at 33.0 µM,98% (active)
same,growth inhibition,[11]; [18],92% (active)
same,growth inhibition,[11]; at 50.0 µM,91.5% (active)
same,growth inhibition,[11]; at 100.0 µM,98% (active)
same,growth inhibition,[12]; at 1.2 µM,-9%
same,growth inhibition,[12]; at 3.7 µM,-15%
same,growth inhibition,[12]; at 11.0 µM,55%
same,growth inhibition,[12]; at 33.0 µM,98% (active)
same,growth inhibition,[12]; at 100.0 µM,97% (active)
same,growth inhibition,[13]; at 1.2 µM,-3%
same,growth inhibition,[13]; at 3.7 µM,0%
same,growth inhibition,[13]; at 11.0 µM,82% (active)
same,growth inhibition,[13]; at 33.0 µM,97% (active)
same,growth inhibition,[13]; at 100.0 µM,97% (active)
same,growth inhibition,[14]; at 1.2 µM,0%
same,growth inhibition,[14]; at 3.7 µM,1%
same,growth inhibition,[14]; at 11.0 µM,84% (active)
same,growth inhibition,[14]; at 33.0 µM,97% (active)
same,growth inhibition,[14]; at 100.0 µM,97% (active)
same,growth inhibition,[15]; [17],46%
same,growth inhibition,[15]; [18],99% (active)
same,growth inhibition,[15]; at 50.0 µM,40.4%
